ATXN viability – viability counter-screen for ATXN expression inhibitors. hit rate 0.49% among 400,000. S2 cells (HEK-293 line with an ATXN2-luciferase reporter) viability, CellTiter-Fluor protease fluorescence, 24 h. Potency, µM (doses to about 56.7 µM), most hits filed as cytotoxic; further: nearly all actives have a fitted effect of over 40% in size
Nrf2 block – blocks Nrf2 signaling | A549 ARE-Fluc reporter, luciferase luminescence, 18-24 h | Potency, µM (titrated, usually from 46 µM), for inactives: at the highest dose activity change, negative = inhibition, most hits filed as inhibitors | hit rate 2.1% among 360,000; further: on the % scale 0 is the no-effect control and ±100 the full control effect; nearly all actives have a fitted effect of over 60% in size
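Nrf2 activity is the BugLite luminescence, read 15 min after reagent at room temperature, following CellTiter-Fluor cytotoxicity readout (30 min, 37C). Compound titrations were applied for 18-24 h to 5000 A549 ARE_Fluc cells/well in 5% FBS OPTI-MEM.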
HepG2 tox-1 – HepG2 cytotoxicity, counter-screen for TGF-b inhibitors; AID 588856; hit rate 0.76% among 410,000; Potency, µM (highest dose often 46.1 µM), for the others: top-dose activity change, negative = cytotoxicity, actives largely listed as cytotoxic; HepG2 CAGA-GFP viability, ATP luminescence, 18 h
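HepG2 CAGA-GFP cells (1000/well, DMEM with 1% FBS) received compound, then TGF-beta at 500 pg/mL final, and were incubated 18 hours at 37 degrees C. Viability was read by CellTiter-Glo luminescence. Media-only wells were set as complete cell-killing and DMSO as no toxicity.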
A549 tox – counter-screen for Nrf2 inhibitors: cytotoxicity in A549 cells. hit rate 0.16% among 390,000. Potency, µM (top dose mostly 46 µM), for the others: at the top dose activity change, negative = cytotoxicity, hits mostly inhibitors. AID 504648. A549 ARE-Fluc cells, CellTiter-Fluor viability, 18-24 h; further: on the % scale 0 is the no-effect control and ±100 the full control effect
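A549 ARE_Fluc cells in 5% FBS OPTI-MEM were exposed to compounds in concentration-response for 18-24 h at 37 deg C. Viability was read by CellTiter-Fluor fluorescence (Ex 405/Em 525) after 30 min, before the luciferase read.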
ATXN2 expr inh – inhibitors of ATXN2 expression; Potency, µM (top dose mostly 57 µM), inactives show top-dose activity change, negative = inhibition, most hits filed as inhibitors; hit rate 0.72% among 360,000; HEK-293 ATXN2-luciferase reporter, luminescence, 24 h; further: on the % scale 0 is the no-effect control and ±100 the full control effect; nearly all actives have a fitted effect of over 55% in size
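ATXN2-luciferase reporter cells (luciferase flanked by upstream and downstream ATXN2 gene portions) were treated 24 h at 37 °C with compounds at up to 57 uM. SteadyGlo luminescence gave expression; GF-AFC fluorescence gave viability.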
TGFb SMAD3 inh – inhibitors of TGF-b signaling | HepG2 CAGA-GFP TGF-b/SMAD3 reporter, GFP fluorescence, 18 h; TGF-beta stimulated, 500 pg/mL final | Potency, µM (titrated, usually from 46.1 µM), for inactives: at the highest dose activity, negative = inhibition, most hits filed as inhibitors | hit rate 1.2% among 410,000 | AID 588855; further: on the % scale 0 is the no-effect control and ±100 the full control effect; nearly all actives have a fitted effect of over 65% in size
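TGF-beta reporter screen: HEPG2 CAGA-GFP, 1% FBS, 500 pg/mL TGF-beta final, 18 h; per-cell GFP summed per well; curves fitted and categorized by class.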
TGFb CAGA inh – TGF-b pathway inhibition, cherry-pick retest. Potency, µM (titrated, usually from 46.1 µM), without a hit: at the highest dose activity, negative = inhibition, hits mostly inhibitors. HepG2 CAGA-GFP TGF-b reporter, GFP fluorescence, 18 h; cells stimulated with TGF-beta, 500 pg/mL. hit rate 63% among 1,600. shares compounds with TGFb SMAD3 inh; further: on the % scale 0 is the no-effect control and ±100 the full control effect; nearly all actives have a fitted effect of over 65% in size
HepG2 tox-2 – counter-screen for TGF-b inhibitors: cytotoxicity in HepG2 cells; hit rate 27% among 1,600; HepG2 CAGA-GFP viability, ATP luminescence, 18 h; cells stimulated with TGF-beta, 500 pg/mL; shares compounds with TGFb SMAD3 inh; Potency, µM (highest dose often 46.1 µM), without a hit: top-dose activity, negative = cytotoxicity, actives largely listed as inhibitors; AID 720535; further: on the % scale 0 is the no-effect control and ±100 the full control effect; nearly all actives have a fitted effect of over 70% in size
TGFb CCL64 inh – orthogonal confirmation of TGF-b inhibitors in CCL64 cells; shares compounds with TGFb SMAD3 inh; hit rate 41% among 1,600; AID 720536; CCL64 CAGA-GFP reporter, TGF-b stimulated, GFP fluorescence, 18 h; Potency, µM (series often up to 46.1 µM), for inactives: at the top dose activity, negative = inhibition, usual class: inhibitors; further: nearly all actives have a fitted effect of over 65% in size
TGFb COP inh – blocks TGF-b signaling in HepG2 COP reporter | hit rate 3% among 1,600 | HepG2 COP-GFP TGF-b reporter, GFP fluorescence, 18 h; cells stimulated by added recombinant TGF-beta | shares compounds with TGFb SMAD3 inh | Potency, µM (titrated, usually from 46.1 µM), inactives show top-dose activity, negative = inhibition, usual class: inhibitors; further: nearly all actives have a fitted effect of over 70% in size
Numbers without * were called inactive; i = inactive; ? = inconclusive; / = not tested or not shown. Compounds with a hit are over-represented: about 3.8% of the library has one in this group of screens. The call rests on the fitted dose curve; in most records, active means well fitted curve in the direction sought with a large enough effect; inconclusive means small, poorly fitted or top-dose-only effect, or another doubt; inactive means no such curve, though single readings can be large; an effect the other way counts as inactive or inconclusive. Potency means the concentration at half of the fitted maximal effect.

SMILES | ATXN viability | Nrf2 block | HepG2 tox-1 | A549 tox | ATXN2 expr inh | TGFb SMAD3 inh | TGFb CAGA inh | HepG2 tox-2 | TGFb CCL64 inh | TGFb COP inh
CN(C)CC1CC/C(=C\c2ccc(O)cc2)C1=O (centres undefined) | / | -11% | -105% | 0% | ? | ? | / | / | / | /
O=C(OC(c1ccc(NS(=O)(=O)c2ccccc2)cc1)(C(F)(F)F)C(F)(F)F)c1ccccc1 | ? | ? | -69% | -13% | ? | ? | / | / | / | /
FC(F)Oc1ccc(NC(=S)NC23CC4CC(CC(C4)C2)C3)cc1 | i | ? | -24% | -10% | -4% | 13µM* | ? | ? | ? | 38%
COc1ccc(-c2csc(Nc3ccc(Oc4ccccc4)cc3)n2)cc1 | ? | / | -16% | / | ? | 11µM* | 7.3µM* | -14% | 7% | 5%
CN(C)c1ccc(-c2nn3c(-c4ccccc4Cl)nnc3s2)cc1 | i | -16% | 9% | -6% | -8% | ? | 4.6µM* | -4% | 10µM* | -6%
CCOC(=O)CNC(=O)C1CCCCC1 | / | ? | -10% | 6% | / | 0% | / | / | / | /
COc1ccc(-c2cc(NC(C)=O)c3ncc(-c4cccc(C(F)(F)F)c4)n3c2)c(OC)c1 | ? | / | -24% | / | -25% | ? | / | / | / | /
CC(=O)N1CCN(C(=O)c2sc3ncnc(NCC4CCCO4)c3c2C)CC1 (centres undefined) | i | / | / | / | / | / | / | / | / | /
Cc1ccc2c(c1)N(C(=O)CCC(=O)NCCCN1CCN(C)CC1)CC(C)O2 (centres undefined) | i | 20% | 0% | 17% | -11% | 0% | / | / | / | /
Cc1nc(N=C(N)N)nc2ccccc12 | i | 2% | -1% | -2% | ? | 13µM* | 16µM* | ? | -1% | 21%
CC[C@]12c3[nH]c4ccc(OC)cc4c3CCN1C(=O)C(CC(=O)NCC13CC4CC(CC(C4)C1)C3)C[C@@H]2C(=O)N1CCN(C(=O)C2CC2)CC1 (some centres undefined) | ? | ? | 3% | ? | ? | ? | / | / | / | /
Cc1cccc(CCNC(=O)c2cc3ccccn3n2)c1 | ? | ? | -20% | 3% | 13% | 1% | / | / | / | /
Cc1occc1C(=O)/C(C#N)=C/c1ccc(O)c(Br)c1 | i | 13% | 20% | 1% | -32% | 14% | / | / | / | /
O=c1[nH]c(C2CCN(S(=O)(=O)c3ccc(F)cc3)CC2)nc2c1nnn2Cc1ccc2c(c1)OCCO2 | i | ? | -29% | -11% | / | 16µM* | 15µM* | -23% | ? | 5%

Screening data: PubChem BioAssay, National Center for Advancing Translational Sciences (NCATS)
